Compound activity as filed in PubChem BioAssay.
In the library only some 12% were active in any assay of this set; here they are far more common.
HP1b chromo inh: blocks HP1-beta chromodomain binding to methylated histone tails | AlphaScreen HP1-beta / biotin-H3K9me3 peptide binding | actives 0.56% (n = 390,000) | Potency, µM (titrated, usually from 114 µM), without a hit: at the top dose activity change, negative = inhibition, usual class: inhibitors | P83916; also: nearly all actives have a fitted effect of over 70% in size
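Compound inhibition of the preformed complex between 50 nM HP1-beta and 50 nM biotinylated H3K9me3 peptide was read by AlphaScreen. Buffer was PBS pH 7.4 with 0.01% Tween-20. Incubations ran 30 min at room temperature, with 10 ug/mL donor/acceptor beads.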
JMJD2A Tudor: inhibitors of human JMJD2A Tudor domain; AlphaScreen JMJD2A-Tudor / H3K4me3 peptide binding; O75164; actives 4.4% (n = 390,000); Potency, µM (doses to about 114 µM), for the others: at the top dose activity change, negative = inhibition, hits mostly inhibitors; AID 504339; also: % is scaled to controls: 0 for no effect and ±100 for the full control effect; nearly all actives have a fitted effect of over 50% in size
Sfp inh: inhibitors of Bacillus subtilis Sfp phosphopantetheinyl transferase; Q9F4F7; Potency, µM, for inactives: largest response in the series, negative = inhibition, usual class: inhibitors; actives 3.5% (n = 310,000); Biochemical Sfp PPTase activity, qHTS;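 also: the enzyme is Sfp with the accession as filed and its product quenches rhodamine fluorescence; 0% = enzyme reaction without inhibitor and -100% = no enzyme wells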
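Compounds were incubated with enzyme (final 15 nM) for 15 min at room temperature before substrate addition started the reaction. Fluorescence at 525 nm excitation, 598 nm emission was recorded immediately and after 30 minutes.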
BAZ2B block: inhibitors of human BAZ2B bromodomain; Q9UIF8; AlphaScreen BAZ2B-H3K14Ac peptide displacement; Potency, µM (highest dose often 114 µM), inactives show top-dose activity change, negative = inhibition, actives largely listed as inhibitors; actives 4.4% (n = 360,000); AID 504333; also: % is scaled to controls: 0 for no effect and ±100 for the full control effect; nearly all actives have a fitted effect of over 60% in size
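BAZ2B 50 nM plus b-H3(5-23)K14Ac 50 nM, PBS pH 7.4/0.01% Tween-20, 30 min RT; compound added (max 110 uM), 30 min RT; streptavidin donor/Ni-chelate acceptor beads 10 ug/mL final, 20 min dark; AlphaScreen read.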
G9a inh: G9a (human) methyltransferase inhibition; actives 8.8% (n = 350,000); Potency, µM (highest dose often 102 µM), for the others: at the top dose activity, negative = inhibition, most hits filed as inhibitors; AID 504332; G9a H3K9 monomethylation, AlphaScreen, 2 h; also: % is scaled to controls: 0 for no effect and ±100 for the full control effect; nearly all actives have a fitted effect of over 75% in size
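AlphaScreen read-out: biotin-H3K9 peptide (500 nM) methylation by 20 nM enzyme with 20 uM SAM, 2 h at room temperature after 15 min compound preincubation; anti-monomethyl H3K9 antibody plus donor/acceptor beads, 10 min dark.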
L3MBTL1 inh: blocks human L3MBTL1. actives 0.66% (n = 230,000). Potency, µM (top dose mostly 57.1 µM), for inactives: at the top dose activity, negative = inhibition, most hits filed as inhibitors. AID 485360. AlphaScreen L3MBTL1–H3K9me1 peptide binding. Q9Y468; also: % is scaled to controls: 0 for no effect and ±100 for the full control effect; nearly all actives have a fitted effect of over 60% in size
Target sequence (Q9Y468 whole entry, looked up): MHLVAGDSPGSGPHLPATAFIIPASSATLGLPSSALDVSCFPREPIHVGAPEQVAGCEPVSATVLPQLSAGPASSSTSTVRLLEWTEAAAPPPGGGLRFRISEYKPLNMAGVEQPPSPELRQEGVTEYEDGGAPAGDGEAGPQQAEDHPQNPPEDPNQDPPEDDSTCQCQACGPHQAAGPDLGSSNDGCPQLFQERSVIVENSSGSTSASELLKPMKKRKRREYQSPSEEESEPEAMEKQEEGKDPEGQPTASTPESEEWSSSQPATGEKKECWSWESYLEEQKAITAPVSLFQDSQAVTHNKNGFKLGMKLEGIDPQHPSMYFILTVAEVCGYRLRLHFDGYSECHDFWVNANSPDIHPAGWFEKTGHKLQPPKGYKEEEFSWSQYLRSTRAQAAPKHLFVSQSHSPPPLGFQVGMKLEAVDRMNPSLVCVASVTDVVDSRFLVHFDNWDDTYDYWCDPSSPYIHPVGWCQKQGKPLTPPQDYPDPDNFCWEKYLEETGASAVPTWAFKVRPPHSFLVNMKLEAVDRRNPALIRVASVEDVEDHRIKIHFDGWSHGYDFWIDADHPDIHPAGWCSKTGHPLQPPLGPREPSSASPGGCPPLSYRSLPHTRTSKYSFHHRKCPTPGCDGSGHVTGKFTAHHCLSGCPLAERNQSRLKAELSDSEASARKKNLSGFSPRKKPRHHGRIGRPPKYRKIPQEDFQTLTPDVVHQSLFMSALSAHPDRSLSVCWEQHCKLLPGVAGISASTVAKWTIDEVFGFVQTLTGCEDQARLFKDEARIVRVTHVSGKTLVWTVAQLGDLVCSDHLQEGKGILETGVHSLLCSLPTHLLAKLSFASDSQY
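AlphaScreen proximity signal between nickel-chelate acceptor and streptavidin donor beads (final 10 ug/mL) reports binding of 50 nM L3MBTL1 to 75 nM biotin-H3 K9me1 peptide; complex incubated with compounds 30 min at room temperature; cefsulodin titration as control.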
* = called active by the depositor; ? = inconclusive; . = no result shown; [ ] = dose if it differs, or a comment. Calls follow the shape of the dose curve; as a rule, active = well fitted curve in the direction sought with a large enough effect; inconclusive = small, poorly fitted or top-dose-only effect, or another doubt; inactive = no such curve, though single readings can be large; an effect the other way counts as inactive or inconclusive. Potency is read from the fitted curve at half-maximal effect.

SMILES | HP1b chromo inh | JMJD2A Tudor | Sfp inh | BAZ2B block | G9a inh | L3MBTL1 inh
C(=N\NCc1ccccc1)/c1ccc2nccnc2c1 | 40% | -17% | 9% | -20% | 50µM* | -9%
COc1ccc2c(C)c(CC(=O)NCc3ccccc3Cl)c(=O)oc2c1OC | 25% | -13% | . | -15% | -32%[59 µM] | .
CCCn1c(=N)c(C(=O)NCc2cccnc2)cc2c(=O)n3cc(C)ccc3nc21 | 53% | 5% | . | -1% | 5%[59 µM] | .
CCCC(C)C(=O)Nc1ccc(S(=O)(=O)N2CCCC2)cc1 (configuration not stated) | 21% | 1% | 3% | 10% | 71µM* | 6%
COC(=O)CSc1nnc(-c2ccc(S(=O)(=O)N3CCCC3)cc2)o1 | 30% | 3% | 13% | 9% | 10% | .
COc1ccc(CCNC(=O)CCCCn2c(=O)c3ccccc3n(Cc3ccccc3Cl)c2=O)cc1OC | 13% | -10% | . | -7% | -36%[59 µM] | .
CCCNC(=O)c1ccc2c(c1)S(=O)(=O)c1ccccc1C2=O | 13% | -14% | 3% | -11% | . | .
Cc1ccc(Nc2nc3c(s2)CCC3)c(C)c1 | 13% | -27%[57.1 µM] | ? | -29% | ? | -5%
Cc1onc(-c2c(F)cccc2Cl)c1C(=O)NC(=S)Nc1c(C)n(C)n(-c2ccccc2)c1=O | 23% | -14% | 18% | ? | 32µM* | 7%
COc1ccccc1NC(=O)CSc1oc(-c2ccco2)nc1S(=O)(=O)c1ccc(C)cc1 | 25% | -12% | . | -11% | -22%[59 µM] | .
COc1ccc2c(c1)c(=O)oc1cc(OCC(=O)NC3CCCCC3)ccc12 | ? | 40µM* | -9% | 79µM* | 11µM* | ?
CC(C)Oc1ccc(CNC(=O)Cn2nc(N3CCN(c4ccccc4)CC3)ccc2=O)cc1 | 23% | -17% | . | -18% | -7%[59 µM] | .
CCN(CC)CCCN1C(=O)C(=O)/C(=C(/O)c2ccc(C)cc2)C1c1ccccn1 (configuration not stated) | -1% | 89µM* | ? | ? | 14µM* | .
Cc1sc2nc(CSc3n[nH]c(N)n3)[nH]c(=O)c2c1C | 51% | -3% | 79µM* | . | -13% | 6%
Nc1c(N=O)c(=O)[nH]c(=O)n1-c1ccccc1 | -17% | 50µM* | . | . | . | .
COc1ccc(NC(=O)N2CC[C@@]3(CCCNC3)C2)cc1 | . | . | ? | . | -20%[12.7 µM] | .
CS/C(=N\S(=O)(=O)c1ccc(F)cc1)c1ccccc1 | 32% | -13% | . | . | . | .
COc1ncc2nc(-c3ccc(F)cc3)c(=O)n(CCc3ccccc3)c2n1 | . | . | 11% | . | 4%[0.501 µM] | .
O=C(NC(=S)Nc1ncc(Br)cc1Br)c1cncc(Br)c1 | 21% | 50µM* | -20% | -2% | 2%[59 µM] | .
O=C(N/N=C/c1cn(Cc2cccc(F)c2)c2ccccc12)c1cc(O)cc(O)c1 | 11µM* | 7.1µM* | -21% | 6.3µM* | . | .
O=C(N/N=C/c1cccs1)c1ccccn1 | 16% | -14% | 50µM* | ? | 6.3µM* | 6%
Nc1nc2sc3c(c2cc1C(=O)N1CCOCC1)CCCC3 | 6% | 14µM* | -16% | -39% | ? | 8%
CC(=O)Nc1ccc(SCC(c2ccccc2)N2CCN(C)CCC2=O)cc1 (configuration not stated) | 15% | -11% | -7% | . | . | .
CCOc1ccc(NC2CCN(C(C)=O)CC2)cc1 | 24% | -27% | -1% | 0% | 50µM* | .
CCc1ccc(NC(=O)Nc2nnc(N(C)C3CCCCC3)s2)cc1 | -6% | -25% | . | -20% | -25%[59 µM] | .
SMILES | HP1b chromo inh | JMJD2A Tudor | Sfp inh | BAZ2B block | G9a inh | L3MBTL1 inh
COc1ccc(NC(=S)Nc2ccccc2)cn1 | 11% | 15% | -8% | 5% | 23%[59 µM] | -1%
O=C(c1ccccc1)c1ccc(OCC(O)CNCc2ccc(F)cc2)cc1 (configuration not stated) | -10% | 5µM* | -13% | 35µM* | 5µM* | .
Cc1nc(Nc2ccccc2Cl)sc1C(=O)Nc1ccccc1 | 22% | -20% | -14% | ? | 28µM* | 3%
CCOC(=O)c1c(-c2cccs2)csc1NC(=O)c1ccncc1 | 35% | -5% | 12% | 13% | 19%[2.33 µM] | 2%
COCCCNCCCCSc1ccc(Cl)cc1 | ? | 10µM* | -8% | ? | 3.5µM* | 4%
O=c1cc2nc(-c3ccccc3F)nc(SCc3ccc(Br)cc3)n2[nH]1 | 9% | ? | . | 50µM* | -12%[59 µM] | .
COc1cc(OC)c(OC)cc1CN1CCN(c2ccccc2OC)CC1 | ? | 3.2µM* | -17% | ? | ? | -2%[11.4 µM]
CC(C)CN(CC(C)C)C(=O)c1cccc(S(=O)(=O)N2CCc3ccccc32)c1 | -17% | 45µM* | 6% | -15% | 79µM* | 5%
Cc1[nH]c2ccccc2c1/C=N/NC(=O)CNC(=O)c1ccco1 | 12% | -8% | 5% | -7% | . | 7%
Cc1c(C(=O)N2CCC(C)CC2)c(S(=O)(=O)Nc2cccc(C#N)c2)c(C)n1C | 7% | -18% | . | -20% | 14%[59 µM] | .
COC(=O)c1ccc(C2Nc3c(C)cc(C)cc3C3C=CCC32)cc1 (configuration not stated) | 2% | ? | . | 79µM* | 4.5µM* | .
Cc1ccc(N2C(=O)C(CC(=O)Nc3cccc(F)c3)N(C3CC3)C2=O)cc1 (configuration not stated) | 42% | -13% | 15% | -16% | 45µM* | .
CCCn1c(-c2ccc(F)cc2)nc2c(NCC3CCN(C)CC3)nc(C)nc21 | . | . | 13% | . | . | .
CCOc1ccc(N2Nc3n[nH]c(N)c3N2)cc1 | -15% | ? | 12% | ? | 8.9µM* | -20%
CCc1ccc2c(c1)C(NC(C)=O)C(=O)N2CC (configuration not stated) | 57% | -16% | 56µM* | 5% | ? | -2%
Cc1cc(C2=NNC(=Nc3ccc(S(=O)(=O)N4CCOCC4)cc3)SC2)c(C)n1C | -22% | ? | 13µM* | -28% | 32µM* | -7%
